Measurements taken from article PMC13494018.

B1: Pdl1_binder_AF2_18 (protein)
chain: DEETRREIAEHLLRVAKKDQGLVDAEIEGDKVRVKAKTEEQYEKGKIAAEAAAAIVGGEAEAEIV
B2: Pdl1_binder_AF2_51 (protein)
chain: MEVIYADTKEEATMKVMEALSRGVAREDILVYLKDAKDAEKLAKVWGVTAKLA
B3: d4r5_design_ppi_497_dldesign_0_cycle0_af2pred (protein)
chain: KKEEVRKITEEAIEKMRTVEPEEAVNAVQDAQFEMQGLAPTAETRRKVARLASEAARLVATGEKVEEGIEKLREAGEYLIESL
B4: Pdl1_binder_AF2_49 (protein)
chain: SKKVRFQAYQASAEVIAKEVGGYVVSTGPDKVVIAAPTEEAAEKARKALDELGKAFGFGYEVFVA
B5: Pdl1_binder_AF2_7 (protein)
chain: DKESAAKKAIQLLEIARERVVADPAAAKAFKEAAKLVEVMLKDAGADEEKAEKVEEKAEKAADAYAAGDKETADKYYEEAVELVKEAA
B6: Pdl1_binder_AF2_22 (protein)
chain: YRIAIFFPSREKAEEWAAEARAAGRLVRYLTNLMVVEVDSEEEARAVAAEAEALGAATVFLD
B7: Pdl1_binder_AF2_35 (protein)
chain: SLKEKAEKHIEEAEKLAKKVGELADKEKAEKAIELLKKGTPESIVEAIALLDQLAKEEKENKEEVRKLASEAIVAAMKAAALLDAAEE
B8: Pdl1_binder_AF2_30 (protein)
chain: MSKRDELLTKALEYLQKATKLVYEHDPETAREIAHHFSKAVADPEKAEEELEKALELAEKAAAEMERGEELRELMEKAKEYVLEYVKL
B9: Pdl1_binder_AF2_33 (protein)
chain: MEEAKRVAEQMALMMRAAGEEASVEVEGDKITIYYKGDDESLWEVAESVAEKIEEKYGVEVEVVR
B10: Pdl1_binder_AF2_12 (protein)
chain: MHRTVTVKNEAEAIAAVIEAYHSGEKLTIVTDSEEIAKKAERLNKQLGGNATFEV
B11: Pdl1_binder_AF2_3 (protein)
chain: MEKAEERKKWLLEKLKELGVEVKEISLDGHVVITGAKSEEALKGAESLVKMFGLFLGVEAKVEVV
B12: Pdl1_binder_AF2_8 (protein)
chain: YKLVVEAPNEKIAEQIKEIAESIGAKAEIEGMKVVIEADDKQTIEFIKLYAEEKGAKVLEIT
B13: Pdl1_binder_AF2_5 (protein)
chain: EEDLEKLVELARKALEHIKRAAEYSKEDESKMAEELAKAVALASEISKIDVEVAKLVLKAVNAVMKGDRLEEGVKLAEEALKRAEEKK
B14: Pdl1_binder_AF2_2 (protein)
chain: SIEEMVEEMEKLLEEAAKIVPEIKELLEKAKEIAKKAIEIAKKKGNGEAVAKIFRDMAEMTLRAAKFDKKGAENAALLMIKRAEDIAE
B15: Pdl1_binder_AF2_13 (protein)
chain: MYVLVAKADENEARFLKLMAEKLGVKAEVEGDIVTFVSDDKEAIEIIRRFLEKEGRVISFEE
B16: Pdl1_binder_AF2_43 (protein)
chain: SAIEKTKEKIRQLFESAGVEVEDIEVEGDTITVHVKEDTEAARQAALLANVYAEDKVGLKVVLEA
B17: Pdl1_binder_AF2_6 (protein)
chain: SDELRVEAVQVAQEASVAIARAERAVAEGDAEEIRRAAEELERAARRAEEQAERLEEAGDKGMAEFLRRVVERAREAAARARRAAEEL
B18: Pdl1_binder_AF2_45 (protein)
chain: MIVHIETPTRDLQLFLKLYAEEKGFKVVEAGETSLVIESDLPREKVEKFIRIAEAMGAKVEVEE
B19: Pdl1_binder_AF2_37 (protein)
chain: SETTLKETAKLIEVMAKDRGEFVKIEAKGDKIVLYTKTEEGAKKINKEGSKLAKSVGVEFEAKVA
B20: Pdl1_binder_AF2_52 (protein)
chain: IKEKIEELEKKAEEEVEEAKKLDKEEANKKLNKLSTEIYIEAIQVNDEEFRKKAVEILTKIAKESKELGLEEAEKAASSFAEELKEKL

What follows are binders tested against control:Baker_PD-L1, Q9NZQ7.
control:Baker_PD-L1, Q9NZQ7, sequence (Q9NZQ7 whole entry): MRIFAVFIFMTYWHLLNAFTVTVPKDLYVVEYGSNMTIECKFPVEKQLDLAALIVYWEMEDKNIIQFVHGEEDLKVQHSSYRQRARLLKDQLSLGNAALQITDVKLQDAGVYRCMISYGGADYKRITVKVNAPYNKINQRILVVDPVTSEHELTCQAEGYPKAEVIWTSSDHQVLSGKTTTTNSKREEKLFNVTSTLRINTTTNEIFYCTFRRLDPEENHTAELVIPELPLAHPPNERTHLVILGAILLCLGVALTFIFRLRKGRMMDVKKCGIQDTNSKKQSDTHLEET

Binding in a display sort, inactive:
B1 not found
B2 not found
B4 not found
B5 not found
B6 not found
B7 not found
B8 not found
B9 not found
B10 not found
B11 not found
B14 not found
B15 not found
B16 not found
B17 not found
B19 not found
B20 not found

Binding in a display sort, active:
B12 binds
B13 binds
B18 binds

The binders below were run against VTCN1, Q7Z7D3.
VTCN1, Q7Z7D3, sequence (Q7Z7D3 whole entry): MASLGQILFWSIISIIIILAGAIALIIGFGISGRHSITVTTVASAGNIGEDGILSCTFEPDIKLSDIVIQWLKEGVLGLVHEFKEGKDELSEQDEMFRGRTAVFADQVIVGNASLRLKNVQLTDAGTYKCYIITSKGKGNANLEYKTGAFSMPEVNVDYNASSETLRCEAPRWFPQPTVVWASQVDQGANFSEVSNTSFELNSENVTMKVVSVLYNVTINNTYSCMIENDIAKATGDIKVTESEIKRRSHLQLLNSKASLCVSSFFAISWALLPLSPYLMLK

Binding in a display sort, inactive:
B3 not found
